This passage reports composite z-score, composite Z-score and z-score results from PubChem BioAssay.

SMILES strings stand for the structures. Activity calls are given as the source filed them.

Test [1] has as its target Albumin (Bos taurus) (UniProt P02769). Briefly: compounds binding labelled BSA control protein – biochemical, small-molecule microarray, Alexa647 label, 635/667 nm fluorescence, artefact control for SMM control protein annotation, profiling panel (AID 1118).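 Also: score merges 667 nm emission intensity and signal-to-noise per printed compound spot.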 The conditions noted are these: BSA-A647 binding, fluorescence 635 nm, higher = more signal.
Test [2] is described as follows: probe aXIP binding to arrayed compounds – biochemical, NeuroSMM set, 635/667 nm fluorescence, primary screen (AID 1119).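 Also: probe is the protein aXip251-270 applied at 1 µg/mL to compound-printed slides; binding of probe to printed compounds measured as 667 nm fluorescence plus signal to noise.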 Conditions: small-molecule microarray, higher = more signal, called active from +8 up or from −8 down.
Test [3] can be described thus: probe aNOTCH3 binding on compound microarray – biochemical, small-molecule microarray, 635/667 nm fluorescence, primary screen (AID 1120).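 Also: probe is a biotin-tagged antibody raised against NOTCH3 rather than NOTCH3 protein; score merges spot fluorescence near 667 nm with spot signal to noise.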 The conditions noted are these: higher = more signal.
A short description of test [4]: probe aNOTCH2 binding on compound microarray – biochemical, small-molecule microarray, 635/667 nm fluorescence, primary screen (AID 1121).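 Also: score merges feature fluorescence read at 667 nm with its signal to noise.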 Conditions: higher = more signal.
Test [5] addresses Carbonic anhydrase 2 (Homo sapiens) (UniProt P00918). Briefly: compounds binding carbonic anhydrase 2 – biochemical, small-molecule microarray, Alexa647-labelled CAII, profiling panel (AID 1122). The conditions noted are these: CAII-A647 binding fluorescence, higher = more signal.
A short description of test [6]: COS7 lysate on small-molecule microarray, probe aHis, 635 nm (AID 1123).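 Also: z-score combines 667nm fluorescence intensity with signal-to-noise per printed compound spot.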 The conditions noted are these: COS7 cell lysate, fluorescence, higher = more signal.
The nature of test [7]: probe aLAP1 signal on lysate-treated microarray – cell lysate, small-molecule microarray, COS7 lysate, primary screen (AID 1124).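 Also: lysate comes from COS7 cells expressing LAP1 and is applied at 0.3 µg/mL; score merges spot fluorescence near 667 nm with signal-to-noise over triplicate slides.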 Conditions: probe aLAP1, fluorescence, higher = more signal.
The test system of test [8] is Sam68 (KHDRBS1). Put plainly: compounds binding KHDRBS1 protein – biochemical, small-molecule microarray, 635 nm fluorescence, primary screen (AID 1125).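 Also: score merges 667 nm channel intensity with signal to noise over triplicate slides.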 Conditions: higher = more signal.
Test [9] concerns Chordin-like protein 2 (CHRDL2). Briefly: compounds binding chordin-like 2 – biochemical, small-molecule microarray, 635 nm fluorescence, primary screen (AID 1126).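 Also: printed compound slides probed with Chrdl2 protein at 4 µg/mL for 1 h at 4 C; score merges 667 nm emission intensity with signal to noise over three replicate slides.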 The conditions noted are these: fluorescence 635 nm, higher = more signal.
Test [10] addresses Concanavalin-A (Canavalia ensiformis) (UniProt P02866). Put plainly: compounds binding concanavalin A lectin – biochemical, small-molecule microarray, Alexa647 label, 635 nm, artefact control for SMM control protein annotation, primary screen (AID 1127).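 Also: z combines 667 nm emission intensity with signal-to-noise across three replicate slides.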 Conditions: ConA-A647 binding fluorescence, higher = more signal.
The nature of test [11]: compounds binding Alexa647 anti-His antibody – biochemical, small-molecule microarray, 635 nm fluorescence, artefact control for SMM control protein annotation, primary screen (AID 1128).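 Also: score merges feature fluorescence with signal-to-noise for each printed compound spot.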 The conditions noted are these: higher = more signal.
In test [12] the test system is Human papillomavirus type 1a E7 protein (residues 1-88). Put plainly: HPV1a E7 small-molecule binders, primary screen, biochemical, small-molecule microarray, residues 1-88, 635 nm (AID 1129). Conditions: small-molecule microarray binding, fluorescence 635 nm; higher = more signal.
The target in test [13] is Focal adhesion kinase 1 (Homo sapiens) (UniProt Q05397). Put plainly: PTK2 protein binding on printed compound slides – biochemical, small-molecule microarray, 635/667 nm fluorescence, BSA, DTT, primary screen (AID 1130).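 Also: composite of spot emission at 667 nm and signal to noise over triplicate slides.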 The conditions noted are these: 635 nm fluorescence, higher = more signal.
Test [14] relates to Fibrinogen (Alexa647-labelled). Briefly: Alexa647-fibrinogen binding to printed small molecules – biochemical, small-molecule microarray, 635/667 nm fluorescence, artefact control for SMM control-protein annotation, profiling panel (AID 1131).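 Also: z-score merges 667 nm fluorescence with per-spot signal-to-noise over triplicate slides.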 Conditions: fibrinogen-A647 binding fluorescence, higher = more signal.
In test [15] the target is Follistatin (Homo sapiens) (UniProt P19883). Put plainly: FST protein binding to printed compounds – biochemical, small-molecule microarray, 635/667 nm fluorescence, primary screen (AID 1132). The conditions noted are these: 635 nm fluorescence, higher = more signal.
Test [16] concerns the target Fibroblast growth factor 2 (Homo sapiens) (UniProt P09038). Put plainly: basic fibroblast growth factor binding to printed compounds – biochemical, small-molecule microarray, 635/667 nm fluorescence, primary screen (AID 1133). Conditions: FGF2, fluorescence 635/667, higher = more signal.
Test [17] can be described thus: JC-1 mitochondrial potential readout, lung cancer cells – cell-based, A549, JC-1 fluorescence, basal, 24 h, 100 nL, profiling panel (AID 1138).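 Also: A549 lung adenocarcinoma cells under basal conditions with no added stimulus; test concentration not given here.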 The conditions noted are these: higher = more signal.
Test [18] relates to Lefty1. Put plainly: Lefty1 protein binding to printed compounds – biochemical, small-molecule microarray, 635/667 nm fluorescence, primary screen (AID 1139). Conditions: fluorescence 635/667, higher = more signal.
The test system of test [19] is wheat germ agglutinin (Triticum aestivum), Alexa647-labelled. Briefly: Alexa647-WGA lectin binding to printed small molecules – biochemical, small-molecule microarray, 635/667 nm fluorescence, artefact control for SMM control-protein annotation, profiling panel (AID 1140).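 Also: score merges 667 nm feature emission with signal to noise over triplicate slides.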 Conditions: WGA-A647 binding, 635 nm fluorescence, higher = more signal.
In test [20] the target is Luciferin 4-monooxygenase (Photinus pyralis) (UniProt P08659). Put plainly: inhibition of purified Photinus pyralis luciferase – biochemical, luminescence, purified enzyme, 2006 set, primary screen (AID 1141).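 Also: cell-free assay with purified firefly luciferase at 100 ng per well in PBS; test concentration not given here.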 Conditions: purified firefly luciferase, SteadyGlo luminescence, 30 min; higher = more signal, called active from +8 up or from −8 down.
Chain of Luciferin 4-monooxygenase (Photinus pyralis) (P08659 whole entry, looked up): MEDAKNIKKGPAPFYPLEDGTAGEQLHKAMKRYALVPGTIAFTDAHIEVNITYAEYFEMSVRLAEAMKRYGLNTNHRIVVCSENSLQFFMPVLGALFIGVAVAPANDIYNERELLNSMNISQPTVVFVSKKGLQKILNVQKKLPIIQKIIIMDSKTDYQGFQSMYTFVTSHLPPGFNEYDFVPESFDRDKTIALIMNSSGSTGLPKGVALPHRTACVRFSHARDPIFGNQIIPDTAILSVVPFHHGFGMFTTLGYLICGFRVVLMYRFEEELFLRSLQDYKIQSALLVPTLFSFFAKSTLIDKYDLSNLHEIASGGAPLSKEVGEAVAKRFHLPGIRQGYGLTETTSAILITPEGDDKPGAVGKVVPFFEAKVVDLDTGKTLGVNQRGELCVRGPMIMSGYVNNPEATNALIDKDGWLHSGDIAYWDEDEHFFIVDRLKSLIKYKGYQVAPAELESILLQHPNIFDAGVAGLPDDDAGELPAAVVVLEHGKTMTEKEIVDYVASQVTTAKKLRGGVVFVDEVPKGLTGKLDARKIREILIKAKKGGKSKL

Chain of Concanavalin-A (Canavalia ensiformis) (P02866 whole entry, looked up): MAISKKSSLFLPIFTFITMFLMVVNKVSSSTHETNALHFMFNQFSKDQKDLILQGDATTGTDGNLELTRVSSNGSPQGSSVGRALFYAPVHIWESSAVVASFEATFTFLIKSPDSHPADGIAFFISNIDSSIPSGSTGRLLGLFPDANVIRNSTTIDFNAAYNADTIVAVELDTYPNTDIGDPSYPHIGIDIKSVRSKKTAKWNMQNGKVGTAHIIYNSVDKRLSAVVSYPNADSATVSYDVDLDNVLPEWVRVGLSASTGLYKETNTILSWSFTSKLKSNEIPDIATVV
Chain of Fibroblast growth factor 2 (Homo sapiens) (P09038 whole entry, looked up): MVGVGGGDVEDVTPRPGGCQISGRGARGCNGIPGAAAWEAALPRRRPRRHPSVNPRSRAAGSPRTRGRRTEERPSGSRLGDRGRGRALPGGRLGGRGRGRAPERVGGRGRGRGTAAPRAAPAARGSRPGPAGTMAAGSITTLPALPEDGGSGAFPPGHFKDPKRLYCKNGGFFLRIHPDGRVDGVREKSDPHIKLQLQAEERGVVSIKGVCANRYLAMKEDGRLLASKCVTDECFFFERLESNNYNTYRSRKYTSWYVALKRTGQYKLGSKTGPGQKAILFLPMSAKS
Chain of Albumin (Bos taurus) (P02769 whole entry, looked up): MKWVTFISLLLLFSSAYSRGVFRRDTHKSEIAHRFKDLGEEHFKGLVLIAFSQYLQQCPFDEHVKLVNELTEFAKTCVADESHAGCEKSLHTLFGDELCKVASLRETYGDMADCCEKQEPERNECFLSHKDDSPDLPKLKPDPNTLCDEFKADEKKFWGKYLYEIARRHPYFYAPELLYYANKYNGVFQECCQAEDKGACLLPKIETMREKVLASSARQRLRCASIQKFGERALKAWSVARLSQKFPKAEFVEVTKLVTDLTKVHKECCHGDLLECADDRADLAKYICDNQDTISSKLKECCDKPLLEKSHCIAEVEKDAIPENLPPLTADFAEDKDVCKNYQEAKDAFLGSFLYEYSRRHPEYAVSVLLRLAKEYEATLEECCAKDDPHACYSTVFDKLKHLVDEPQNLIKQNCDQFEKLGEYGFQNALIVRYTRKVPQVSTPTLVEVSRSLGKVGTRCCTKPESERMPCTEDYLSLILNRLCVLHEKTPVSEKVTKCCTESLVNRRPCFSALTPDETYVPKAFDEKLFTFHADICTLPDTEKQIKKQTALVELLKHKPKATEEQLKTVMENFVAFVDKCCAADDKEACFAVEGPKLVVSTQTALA
Chain of Follistatin (Homo sapiens) (P19883 whole entry, looked up): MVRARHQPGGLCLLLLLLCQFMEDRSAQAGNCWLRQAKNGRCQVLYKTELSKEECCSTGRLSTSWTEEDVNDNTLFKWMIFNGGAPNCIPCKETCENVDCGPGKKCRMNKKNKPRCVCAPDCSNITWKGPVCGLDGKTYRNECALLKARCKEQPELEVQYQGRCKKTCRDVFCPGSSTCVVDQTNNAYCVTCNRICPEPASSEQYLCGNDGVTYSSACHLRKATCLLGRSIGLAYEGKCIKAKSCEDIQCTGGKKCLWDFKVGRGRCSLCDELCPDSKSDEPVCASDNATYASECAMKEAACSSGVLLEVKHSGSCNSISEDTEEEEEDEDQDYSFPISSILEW
Chain of Focal adhesion kinase 1 (Homo sapiens) (Q05397 whole entry, looked up): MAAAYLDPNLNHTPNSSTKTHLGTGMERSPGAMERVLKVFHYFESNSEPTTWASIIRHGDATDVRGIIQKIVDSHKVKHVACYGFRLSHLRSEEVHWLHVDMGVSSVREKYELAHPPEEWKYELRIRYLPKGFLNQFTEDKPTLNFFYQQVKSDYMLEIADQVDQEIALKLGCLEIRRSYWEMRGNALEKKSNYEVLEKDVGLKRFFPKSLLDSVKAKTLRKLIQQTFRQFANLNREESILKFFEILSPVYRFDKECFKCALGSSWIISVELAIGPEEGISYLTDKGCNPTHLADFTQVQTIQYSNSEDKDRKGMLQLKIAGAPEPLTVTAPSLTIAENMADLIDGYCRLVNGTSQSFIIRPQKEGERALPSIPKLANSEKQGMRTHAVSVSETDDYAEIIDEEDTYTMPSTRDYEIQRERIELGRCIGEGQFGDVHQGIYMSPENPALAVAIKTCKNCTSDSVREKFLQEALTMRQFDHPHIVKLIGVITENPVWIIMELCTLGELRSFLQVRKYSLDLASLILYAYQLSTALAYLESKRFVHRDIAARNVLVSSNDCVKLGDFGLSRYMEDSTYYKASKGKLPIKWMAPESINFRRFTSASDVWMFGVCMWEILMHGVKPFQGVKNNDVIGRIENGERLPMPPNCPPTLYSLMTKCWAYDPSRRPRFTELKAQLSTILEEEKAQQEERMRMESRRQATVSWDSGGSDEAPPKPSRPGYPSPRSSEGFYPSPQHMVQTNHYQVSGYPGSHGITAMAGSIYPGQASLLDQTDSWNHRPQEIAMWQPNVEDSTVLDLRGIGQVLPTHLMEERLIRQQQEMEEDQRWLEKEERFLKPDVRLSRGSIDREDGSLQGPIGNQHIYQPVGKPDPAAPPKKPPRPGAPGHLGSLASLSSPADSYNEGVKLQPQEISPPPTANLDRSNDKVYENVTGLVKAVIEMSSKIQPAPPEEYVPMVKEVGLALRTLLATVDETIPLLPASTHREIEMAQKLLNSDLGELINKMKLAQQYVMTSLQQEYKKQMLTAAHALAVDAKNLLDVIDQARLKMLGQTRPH

With `COC(=O)C1=C(C)N(Cc2ccccc2)c2c(C(=O)OC)c(C(=O)OC)c(C(=O)OC)c(=O)n2[C@@H]1c1ccccc1`, the composite z-score in [1] was 0.8; in test [3] it was 0.116; in test [4], -0.0158; in test [5], 0.0478; in test [6] it was 0.247; in test [7], 0.763. In addition, the composite z-score in test [8] was 0.383; in test [9], -0.0328; in [10], 0.641; in [11], -0.0074; in test [12], 0.436; in [13] it was 0.39. The composite z-score in [14] was determined as 0.437; in test [15], 0.321; in test [16] it was 0.528; in test [18], 0.27; in test [19] it was 0.292. Besides, the composite Z-score in test [2] was 0.242 (inactive). For the same compound, the z-score in test [17] is 0.813; in [20], -1.01 (inactive).
On to `CC(=O)NCCCC[C@@H]1NC(=O)[C@@H]2C[C@H](C(=O)NCc3ccc(F)cc3)[C@H](c3cccc(OCCO)c3)N2C1=O`, for which the composite z-score in [1] is 0.188; in [3] it was -0.226; in [4], 0.0383; in test [5] it was 0.659; in test [6], 1.07; in test [7], 0.19. The composite z-score is 0.506 in test [8]; 0.174 in test [9]; 0.474 in test [10]; 1.6 in test [11]; 0.308 in test [12]; -0.135 in test [13]. Further, the composite z-score is 0.371 in [14]; 1.3 in test [15]; 1.7 in test [16]; 0.115 in [18]; -0.087 in [19]. Also, the composite Z-score in [2] was 0.328 (inactive). Moreover, the z-score in [17] is 1.25; in test [20], -0.425 (inactive).
Regarding `CC(C)(C)OC(=O)CC[C@]1(C(=O)NCCN2CCOCC2)N=C(c2ccc(OCCCO)cc2)O[C@H]1c1ccccc1CN=[N+]=[N-]`, the composite z-score in test [1] is 0.433; in test [3], 0.145; in test [4], -0.057; in test [5], 0.865; in test [6] it was 2.05; in test [7], 0.663. Also, the composite z-score in test [8] is 1.32; in [9], -1.1; in test [10] it was 0.922; in test [11] it was 2.63; in test [12], 1.17; in test [13], 1.17. The composite z-score in test [14] was 0.75; in [15], -0.651; in [16], -0.962; in test [18] it was -0.697; in test [19], 1.31. The composite Z-score in test [2] is 0.192 (inactive). Also, the z-score is 0.22 in test [17] and -0.736 (inactive) in test [20].
For `CO[C@H]1COC(=O)[C@@H](Cc2ccccc2)NC(=O)[C@@H](C)COC(=O)CC=C[C@@H]1C`, the composite z-score in test [1] is -1.03; in test [3], -0.095; in [4], -0.14; in [5], -0.498; in test [6], -0.875; in test [7], -0.422. Moreover, the composite z-score was -0.0602 in test [8]; 1.24 in test [9]; -0.773 in test [10]; -0.28 in [11]; -0.0865 in test [12]; -0.112 in test [13]. Further, the composite z-score was -0.277 in test [14]; 1.24 in [15]; 1.01 in [16]; 1.01 in test [18]; -0.744 in test [19]. Also, in test [2], the composite Z-score is -0.179 (inactive). The z-score is 1.3 in [17] and -1.16 (inactive) in [20].
Turning to `C=C(COC)/C(=C/C[C@@H](OC(=O)c1ccncc1)c1ccc(OCCO)cc1)c1cc(C(=O)OC)ccc1OC`, the composite z-score in [1] was 0.655; in test [3], 0.0631; in [4], -0.0784; in [5], 0.655; in test [6] it was 1.61; in [7] it was 0.482. Further, the composite z-score is 1.3 in test [8]; -0.0659 in test [9]; 1.06 in [10]; 2.06 in test [11]; 1.21 in [12]; 1.21 in test [13]. For the same compound, the composite z-score was 0.791 in test [14]; 0.59 in test [15]; 0.334 in [16]; 0.716 in test [18]; 1.3 in test [19]. Further, the composite Z-score in test [2] is 0.345 (inactive). The z-score was 2.2 in test [17] and -2.22 (inactive) in test [20].
On to `CC(c1ccccc1)C(O)C1C=CC2C(=O)N(C)C(=O)C2N1N(c1ccccc1)c1ccccc1` (stereo not given), for which the composite z-score turned out to be 0.867 in test [1]; 0.207 in test [3]; 0.0605 in test [4]; 0.507 in test [5]; 1.57 in [6]; 0.19 in test [7]. Further, the composite z-score in test [8] is 0.431; in [9], -0.852; in [10], -0.597; in [11], 0.69; in test [12], 0.919; in test [13], 0.467. The composite z-score in [14] was 0.948; in test [15] it was -0.19; in [16] it was -0.377; in test [18], -0.617; in test [19] it was 1.18. Further, the composite Z-score in test [2] is 0.543 (inactive). The z-score in test [17] is 0.755; in test [20], -0.273 (inactive).
On to `C=CC[C@]1(C(=O)NCC(O)CO)N=C(c2ccc(OCCCO)cc2)O[C@H]1c1ccccc1` (stereo not given in full), for which the composite z-score in [1] is 0.704; in test [3] it was -0.0391; in [4] it was -0.0877; in [5], 0.793; in [6] it was 3.04; in [7] it was 1.3. Moreover, the composite z-score in test [8] is -0.126; in [9], -1.43; in [10], -0.49; in test [11] it was 0.307; in test [12] it was 0.904; in test [13] it was 0.12. The composite z-score in [14] was 0.106; in test [15], -0.307; in test [16], -0.651; in test [18] it was -1.51; in test [19], 0.587. Also, the composite Z-score in [2] was 1.59 (inactive). Moreover, the values for the z-score in test [17] and in [20] were 0.985 and -0.428 (inactive), respectively.
As for `O=C1O[C@H](c2ccccc2)[C@H](c2ccccc2)N2[C@H]1[C@@H](C(=O)Nc1nc3ccccc3s1)[C@]1(C(=O)Nc3ccc(C#CC4(O)CCCCCC4)cc31)[C@H]2c1ccc(O)cc1`, the composite z-score is 0.934 in test [1]; 0.116 in [3]; -0.0283 in test [4]; 0.415 in test [5]; 2.53 in test [6]; 0.797 in test [7]. The composite z-score in test [8] came to 1.3; in [9] it was 0.528; in test [10], 1.14; in test [11], 1.71; in [12] it was 1.2; in test [13], 0.164. Further, the composite z-score is 1 in [14]; 1.29 in test [15]; 1.31 in test [16]; 0.666 in [18]; 0.856 in test [19]. Also, in [2], the composite Z-score is 0.928 (inactive). Besides, the z-score in [17] was -2.35; in test [20] it was -1.27 (inactive).
In the case of `O=C1O[C@@H](c2ccccc2)[C@@H](c2ccccc2)N2[C@@H](c3ccc(OCCO)cc3)[C@]3(C(=O)Nc4ccc(C#CCCO)cc43)[C@@H](C(=O)N3CCN(c4ncccn4)CC3)[C@H]12`, the composite z-score is 0.536 in test [1]; 0.143 in [3]; -0.0684 in test [4]; 0.485 in test [5]; 1.87 in [6]; 0.188 in test [7]. For the same compound, the composite z-score in test [8] was 1.32; in [9], 0.168; in test [10] it was 1.17; in [11], 0.468; in [12] it was 1; in [13] it was 0.341. The composite z-score in test [14] is 0.941; in test [15] it was 1.34; in test [16], 0.331; in [18], 0.635; in test [19] it was 1.2. Besides, in [2], the composite Z-score is 0.337 (inactive). Besides, the z-score is -0.0856 in [17] and 0.47 (inactive) in test [20].
